# Test results reported in paper PMC4336329 (PLoS ONE, 2015).
# The campaign covered roughly 310,000 compounds. About 14,000 (4.5%) showed an effect of 50% or more. Effects have a minus sign here. Only a selection was taken, and strong results are over-represented in it overall.
# Molecular target: human ether-à-go-go-related gene (hERG) potassium channel (human, UniProt Q12809)
# Assay: primary screen, population patch clamp on CHO cells stably expressing hERG; higher = less effect of the substance
# 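Further: peak tail current of the secondary pulse compared with the same well before compound.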
# human ether-à-go-go-related gene (hERG) potassium channel, sequence (Q12809 whole entry, looked up): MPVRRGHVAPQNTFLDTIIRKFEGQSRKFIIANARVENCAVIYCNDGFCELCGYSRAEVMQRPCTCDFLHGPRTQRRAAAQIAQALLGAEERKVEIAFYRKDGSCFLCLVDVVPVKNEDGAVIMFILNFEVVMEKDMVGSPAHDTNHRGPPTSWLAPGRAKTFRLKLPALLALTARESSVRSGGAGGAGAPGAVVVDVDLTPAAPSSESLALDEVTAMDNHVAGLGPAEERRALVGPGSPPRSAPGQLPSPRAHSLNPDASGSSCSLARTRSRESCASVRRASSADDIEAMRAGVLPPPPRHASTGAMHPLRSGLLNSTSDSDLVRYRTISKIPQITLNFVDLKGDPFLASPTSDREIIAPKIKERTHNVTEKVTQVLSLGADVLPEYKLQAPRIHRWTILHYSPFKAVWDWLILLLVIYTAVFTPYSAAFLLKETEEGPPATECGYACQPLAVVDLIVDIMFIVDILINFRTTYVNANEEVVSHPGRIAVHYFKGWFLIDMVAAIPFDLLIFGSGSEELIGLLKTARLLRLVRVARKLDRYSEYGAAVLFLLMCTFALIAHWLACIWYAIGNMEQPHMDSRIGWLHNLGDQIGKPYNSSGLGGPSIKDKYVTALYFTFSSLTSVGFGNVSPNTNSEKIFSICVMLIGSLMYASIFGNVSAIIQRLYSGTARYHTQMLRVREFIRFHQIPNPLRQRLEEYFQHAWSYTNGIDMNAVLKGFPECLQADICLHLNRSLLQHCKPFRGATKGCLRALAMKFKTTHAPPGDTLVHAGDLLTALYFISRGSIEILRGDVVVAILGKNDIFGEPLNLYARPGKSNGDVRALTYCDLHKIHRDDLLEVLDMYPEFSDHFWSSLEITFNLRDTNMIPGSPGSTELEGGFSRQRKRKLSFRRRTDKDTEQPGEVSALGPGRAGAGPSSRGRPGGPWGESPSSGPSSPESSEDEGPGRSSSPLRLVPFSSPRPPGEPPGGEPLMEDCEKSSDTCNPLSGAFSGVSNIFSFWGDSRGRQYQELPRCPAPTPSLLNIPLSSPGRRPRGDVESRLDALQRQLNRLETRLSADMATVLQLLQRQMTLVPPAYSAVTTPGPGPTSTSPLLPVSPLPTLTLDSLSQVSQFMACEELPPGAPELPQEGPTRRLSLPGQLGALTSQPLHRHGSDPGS
row,Compound,"hERG current change (%, negative = inhibition) at 10uM [%]"
1,CCn1c(NCc2ccco2)nc2c1c(=O)n(C)c(=O)n2C,-10.7
2,CN1CCCC(OC(=O)COc2ccccc2)C1.Cl (stereo not drawn),10.4
3,CCCCC1=CC2=CC(=O)C(C)(OC(=O)CC)C(=O)C2=CN1c1ccccc1 (stereo not drawn),1.5
4,CCOC(=O)C1CCN(C2=NC(=O)/C(=C/c3ccccc3OC)S2)CC1,-22.9
5,O=C(NCCNc1nccc(C(F)(F)F)n1)c1cccs1,-11.3
6,O=C1CSc2ccccc2N1Cc1ccccc1F,-55.8
7,COc1ccc(/C=C2\CCCCC2=O)cc1,-6.19
8,Cc1ccnc(NS(=O)(=O)c2ccc(NC(=O)Cc3ccccc3)cc2)n1,5.26
9,CC(=O)c1ccc(N2CCN(S(=O)(=O)c3csc(C(N)=O)c3)CC2)cc1,-26.1
10,CCOC(=O)N1CCN(C(=O)c2ccc3nc(N4CCCCC4)sc3c2)CC1,-15.7
11,O=C(COC(=O)c1ccccc1F)Nc1cc(S(=O)(=O)N2CCOCC2)ccc1N1CCCC1,-13.5
12,C=CCNC(=O)c1cc(-c2ccc(Br)cc2)on1,1.88
13,COC(=O)C1=C(C)N(Cc2ccccc2)C(=NCc2ccccc2)N[C@H]1c1cccc(F)c1,-11.5
14,COC(=O)c1ccc(Oc2cc(C)nc(Cl)n2)cc1,13.9
15,COc1ccc(CCNC(=O)c2cc(-c3ccco3)nc3ccccc23)cc1,2.98
16,COCCCNCCCOc1ccc(C)cc1Br.O=C(O)C(=O)O,-30.7
17,CC(C)c1ccc(NC(=O)CSc2nc(=O)n(CCCN3CCOCC3)c3c2CCC3)cc1,-51.3
18,O=c1cccc(-c2ccccc2)[nH]1,-2.53
19,CCCn1c(SCN2C(=O)c3ccccc3C2=O)nc2cc(Cl)ccc2c1=O,16.5
20,COCCCn1c(C)csc1=Nc1cccnc1,4.68
21,CC1CCN(C(=O)c2ccc3c(c2)NC(=O)/C(=C/c2ccccc2)S3)CC1,11
22,COc1ccc(S(=O)(=O)N2CCCC2CNC(=O)C(=O)NCc2ccc(C)cc2)cc1 (stereo not drawn),-29.6

row,Compound,"hERG current change (%, negative = inhibition) at 10uM [%]"
1,Cc1ccc(NC(=O)CSc2ccc3nnc(-c4ccccn4)n3n2)cc1,-44.2
2,c1ccc(N2CCN(c3ncnc4c3oc3ccccc34)CC2)cc1,2.36
3,Cc1cc(Br)ccc1OCCN1CCCC1.O=C(O)C(=O)O,-36.8
4,Cc1ccc(NC(=O)C[n+]2cc(-c3ccccc3)n3c2CCC3)c(C)c1.[Cl-],-9.62
5,Cc1ccc(-c2c[n+](CC(=O)OCc3ccccc3)c3n2CCC3)cc1.[Br-],-56.3
6,CC(c1ccco1)N(C(=O)COc1ccc(Cl)cc1)c1ccccn1 (stereo not drawn),-12.7
7,CCOc1ccccc1N1CCN(C(=O)CNC(=O)c2ccccc2F)CC1,-51.1
8,COc1ccc(Cn2c(SC)nc3ccccc32)cc1[N+](=O)[O-],13.9
9,CC[n+]1c(S(=O)(=O)[O-])ccc2ccc(C)cc21,6.26
10,O=C(/C=C/c1ccccc1)N(Cc1ccc(Cl)cc1)C1CCS(=O)(=O)C1 (stereo not drawn),-30.6
11,COc1ncccc1C(=O)N1CCCC(C(=O)c2cc(F)ccc2F)C1 (stereo not drawn),-9.02
12,CCOC(=O)N1CCN(S(=O)(=O)c2ccc(-n3cnnn3)cc2)CC1,-61.4
13,CN(c1ccc(C(=O)N2CCCCC2)cc1)S(=O)(=O)c1cccs1,8.46
14,CN1C2CCC1CC(NC(=O)CSc1ccc(Cl)cc1)C2 (stereo not drawn),-8.94
15,CCCN(CCC)C(=O)CCSCCC(=O)N(CCC)CCC,14.5
16,O=C(Nc1ccccc1N1CCCCC1)C1=COCCO1,-32.6
17,Cc1ccc(CN2CCN(/N=C/c3cccnc3)CC2)c(C)c1,-47.5
18,COc1cc(C(CCN2CCN(c3ccccc3)CC2)c2c(OC)cc(OC)c3c(C)cc(=O)oc23)cc(OC)c1OC (stereo not drawn),-6.01
19,COc1ccc(N2CCN(C(=O)c3cccn4c(=O)c5ccccc5nc34)CC2)cc1,-60.1
20,CC(=O)c1ccc(S(=O)(=O)N2CCC(c3nc4ccccc4[nH]3)CC2)cc1,-54.3
21,Nc1c2c(nc3c1CCCC3)CCCC2.O=C(O)c1cc[nH]c(=O)c1,-10.1
22,CN1CCN(C(=O)CN(CCc2ccccc2)S(C)(=O)=O)CC1,11

row,Compound,"hERG current change (%, negative = inhibition) at 10uM [%]"
1,CC(C)Cc1ccc(CN2CCCC(NC(=O)CCN3CCCCC3=O)C2)cc1 (stereo not drawn),-45.3
2,Cc1ccc(C)c(CN2C(=O)CSc3ccc(C(=O)NCCN4CCOCC4)cc32)c1,14.6
3,CCSC1=C(C#N)C(c2cccc(O)c2)CC(=O)N1 (stereo not drawn),2.7
4,CS(=O)(=O)O.Cc1c(O)cccc1C(=O)N[C@@H](CSc1ccccc1)[C@H](O)CN1C[C@H]2CCCC[C@H]2C[C@H]1C(=O)NC(C)(C)C,-4.69
5,CCOC(=O)c1[nH]c2ccc(F)cc2c1NC(=O)CCN1CCOCC1,3.03
6,CCOC(=O)Cc1cc(OC)c(OC)cc1Cc1cc(OC)c(OC)cc1CC(=O)OCC,9.74
7,CCCCC1=CC2=CC(=O)C(C)(OC(=O)CC)C(=O)C2=CN1CCc1ccc(Br)cc1 (stereo not drawn),-58.9
8,O=c1cc(CSc2nc3cc(Cl)ccc3o2)nc2sccn12,10.4
9,O=C(C1CC(=O)N(c2ccccc2)C1)N1CCN(c2ccccc2F)CC1 (stereo not drawn),-13.4
10,Cn1nnnc1SC1CC(=O)N(c2ccccc2)C1=O (stereo not drawn),2.48
11,CCC(=O)Nc1ccc(NC(=O)c2cccc3c(Br)cccc23)cc1,3.96
12,CCOC(=O)c1c(-c2ccccc2Cl)csc1NC(=O)CSc1nc(C)cc(=O)[nH]1,4.37
13,COc1ccc(C(=O)N2CCC(n3nccc3NC(=O)C3CC3)CC2)c(OC)c1OC,24.7
14,CCC(=O)Nc1ccc(NC(=O)CSc2nnc(-c3ccco3)n2CC)cc1,8.22
15,Cc1ccc(NC(=O)C(c2ccccc2)N2CCN(C(=O)c3ccco3)CC2)cc1 (stereo not drawn),-72.9
16,O=C(O)CC1SC(=O)N(Cc2ccccc2)C1=O (stereo not drawn),21
17,O=C(NCC1(N2CCCCC2)CCCCC1)c1ccc(NS(=O)(=O)c2ccccc2)cc1,-44.1
18,CCN(C(=O)c1cc2c(=O)n3ccccc3nc2n1CCCOC)C1CCCCC1,-2.32
19,CC(=O)N1c2ccc(S(=O)(=O)N3CCC(C(=O)Nc4cccc(C(F)(F)F)c4)CC3)cc2CC1C (stereo not drawn),11.7
20,O=C(/C=C/c1ccc(F)cc1)NCCCN1CCN(CCCNC(=O)/C=C/c2ccc(F)cc2)CC1,-73.2
21,COc1ccc(S(=O)(=O)N2CCN(C/C=C/c3ccccc3)CC2)cc1F,-30.1
22,c1ccc2[nH]c(CSc3ncnc4c3oc3ccccc34)nc2c1,-21.4

row,Compound,"hERG current change (%, negative = inhibition) at 10uM [%]"
1,Brc1cccc(Cn2c(-c3cncs3)nc3ccccc32)c1,-10.5
2,CCOC(=O)COn1c2c(c3c4no[n+]([O-])c4ccc31)CCCC2,3.89
3,COc1ccc2nc(C)cc(NCc3cccc(C(F)(F)F)c3)c2c1,-31.7
4,Cc1cccc(C)c1OCC(O)CN1CCN(c2ccccc2)CC1.Cl (stereo not drawn),-53.1
5,CCCCn1c(SCC(=O)NC2CCCC2)nnc1-c1ccco1,-54.8
6,NC(=O)c1ccsc1NC(=O)C1CCN(S(=O)(=O)c2cccs2)CC1,-52.4
7,CC1=NN(C(=O)c2c(Br)cnn2C)C(O)(C(F)(F)F)C1 (stereo not drawn),-24.6
8,CCOc1ccc(/C=N/Nc2cc(C)nc(N3CCOCC3)n2)cc1,3.47
9,CCOc1ccc(NC(=O)CN2C(=O)COc3ccc(Cl)cc32)cc1,0.412
10,CC1(c2nnc(Cc3ccccc3)o2)CC(c2cccnc2)=NO1 (stereo not drawn),3.26
11,CCOC(=O)/C=C1\SCC(=O)N1CC(=O)NC(C)c1ccccc1 (stereo not drawn),-15.2
12,O=S(=O)(c1ccc(Cl)cc1)N1CCC(n2cnc3cc(C(F)(F)F)ccc32)CC1,-78.4
13,CC(=O)N/C(=C/c1ccc2c(c1)OCO2)C(=O)O,-2.32
14,O=C(CNC(=O)OCc1ccccc1)Nc1ccc(Br)cc1C(=O)c1ccccc1Cl,-40.5
15,O=C1NC(c2ccccc2)CCC1(Cl)Cl (stereo not drawn),6.57
16,O=C(CCNC(=O)c1ccccc1Cl)Nc1cccc(S(=O)(=O)N2CCOCC2)c1,0.307
17,Cc1nc(S/C(=C/c2ccc(-c3ccc(C(=O)O)cc3)o2)C(=O)O)n[nH]1,-11.4
18,CC(=O)N1CCN(Cc2nc3cc(NC(=O)c4ccccc4)ccc3n2C)CC1,15.8
19,CC(C)Cn1c(N)c(C(=O)COC(=O)[C@@H]2CCCN2C(=O)c2cccs2)c(=O)n(C)c1=O,-8.74
20,CCCn1c(NC(=O)C2CCN(S(=O)(=O)c3cccs3)CC2)nc2ccccc21,-68.8
21,CN1CCCN(S(=O)(=O)c2cccc(C#N)c2)CC1.Cl,6.61
